Measurements as given in the supplement of paper PMC10338343.
± gives the standard deviation.

Tests used:
[1] = test system: MILI (PIWIL2) piRISC loaded with L1MC piRNA (26 nt); assay: pre-steady-state target cleavage rate (min^-1); guide: L1MC piRNA 5'p-UAACUAAAUACUAUGCAAGCUGUAGG; higher = faster piRNA-guided slicing of the target;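 note: 1 nM active piRISC with 0.1 nM target library at 33 °C single turnover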
In short: (§1)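 Cleave-'n-Seq measured uncleaved targets by sequencing after a transcribed, DNA-blocked target RNA library […] was mixed with 1 nM active affinity-purified piRISC holding one synthetic guide, with or without 500 nM GTSF1 partner protein, at 33 °C in HEPES–potassium acetate buffer for 0–8 or 0–960 min. Counts were normalised to depth and to weakly complementary targets, three trials were pooled, and k3 was capped at 0.0001 min^-1. A burst-and-steady-state fit gave the pre-steady-state cleavage rate.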

[2] = test system: EfPiwi piRISC loaded with L1MC piRNA (26 nt); assay: pre-steady-state target cleavage rate (min^-1); auxiliary factor: 500 nM Ephydatia muelleri Gtsf1; guide: L1MC piRNA 5'p-UAACUAAAUACUAUGCAAGCUGUAGG; MIWI and MILI are mouse PIWI proteins and EfPiwi is from a freshwater sponge; tags in brackets are library labels; higher = faster piRNA-guided slicing of the target
In short: as §1

[3] = auxiliary factor: 500 nM mouse GTSF1
[4] = auxiliary factor: none (no GTSF1)

Sequence	pre-steady-state target cleavage rate [1, 3]	pre-steady-state target cleavage rate [1, 4]	pre-steady-state target cleavage rate [2]
UCCUCCUACAGCUAGCAUAGUAUAUAGUUA	0.192 ± 0.03	0.00339 ± 0.0026	0.00495 ± 0.0026
UCCUGGAUCAGCGUUGCAUAGUAUUUAGUUA	0.212 ± 0.016	0.00789 ± 0.0028	0.021 ± 0.0057
UCCUGCUACUGCUUGCAUACUAUUUAGUUA	0.0731 ± 0.011	0.00293 ± 0.0023	0.00669 ± 0.0028
UCCUCCUACAGCUUGCAUAGUAUUUAAUUA	0.11 ± 0.019	0.00326 ± 0.0027	0.00331 ± 0.003
UCCUGGAACAGCUUGCAUAGUAUUUAGUUG [g2:g23:cont:t1G]	0.252 ± 0.024	0.00663 ± 0.0021	0.0115 ± 0.0034
UCCUGGAACUGCUAGCAUAGUAUUUAGUUA	0.215 ± 0.015	0.00611 ± 0.0019	0.0171 ± 0.0058
UCCUGGAACAGCUUGCAUAGUAUAUUAGUUA	0.247 ± 0.019	0.00778 ± 0.0024	0.0104 ± 0.0043
UCCUGGUACUGGUUGCAUAGUAUUUAGUUA	0.162 ± 0.042	0.0125 ± 0.0045	0.0054 ± 0.0031
UCCUCCAACAGCUUGGAUAGUAUUUAGUUA	0.269 ± 0.0097	0.00646 ± 0.0021	0.0467 ± 0.011
UCCUGGUCACAGCUUGCAUAGUAUUUAGUUA	0.239 ± 0.018	0.0126 ± 0.0051	0.00857 ± 0.0072
UCCUGGUACAGCUAUGCAUAGUAUUUAGUUA	0.259 ± 0.016	0.0112 ± 0.0038	0.0292 ± 0.0094
UCCUGCUACAGCGUUGCAUAGUAUUUAGUUA	0.267 ± 0.018	0.01 ± 0.0033	0.0103 ± 0.0024
UCCUGGAACAGGAUGCAUAGUAUUUAGUAA	0.221 ± 0.021	0.00369 ± 0.0022	0.0055 ± 0.0028
UCCUGGAAGAGCUAGCAUAGUAUUUAGUUA	0.212 ± 0.016	0.00677 ± 0.0024	0.00727 ± 0.0022
UCCUGGAUGUGCUUGCAUUGUAUUUAGUUA	0.0666 ± 0.013	0.00523 ± 0.0031	0.00484 ± 0.0027
UCCUCCUACUGCUUGCUUAGUAUUUAGUUA	0.234 ± 0.015	0.00718 ± 0.0021	0.0504 ± 0.015
UCCUCGUAGAGCUUGCAUAGUAUUUAGUUA	0.266 ± 0.012	0.00554 ± 0.0023	0.0385 ± 0.0086
UCCUGGAACAGCAUGCAUAGUUUUUAGUUA	0.0418 ± 0.011	0.00553 ± 0.0023	0.00387 ± 0.0016
UCCUGGUUCAGCUUGCAUUGUAUUUAGUUA	0.191 ± 0.023	0.0105 ± 0.0029	0.0223 ± 0.007
UCCUGGAUGAGCUUGCAUAGUAUUUAGUA	0.223 ± 0.025	0.00747 ± 0.0025	0.00405 ± 0.0032
UCCUGGAUGUGCUUGCAUAGUAUUUUGUUA	0.0696 ± 0.019	0.00381 ± 0.0032	0.00341 ± 0.0026
UCCUGGUACAGGUUGCAAAGUAUUUAGUUA	0.117 ± 0.012	0.0143 ± 0.0038	0.00511 ± 0.0028
UCCUGGUUGUGCUUGCAUAGUAUUUAGUUA	0.168 ± 0.018	0.0141 ± 0.004	0.0119 ± 0.0045

Sequence	pre-steady-state target cleavage rate [1, 3]	pre-steady-state target cleavage rate [1, 4]	pre-steady-state target cleavage rate [2]
UCCUGCUAUCAGCUUGCAUAGUAUUUAGUUA	0.268 ± 0.022	0.00819 ± 0.0029	0.0613 ± 0.015
UCCUCCUACAGCAUGCAUACUAUUUAGUUA	0.0758 ± 0.011	0.00328 ± 0.0022	0.00724 ± 0.0028
UCCUCCUACAGCUUGCAAAGUAUUUACUUA	0.0765 ± 0.013	0.0033 ± 0.0019	0.00282 ± 0.0024
UCCUGCUAGAGCUUGCUUAGUAUUUAGUUA	0.162 ± 0.01	0.00643 ± 0.002	0.00554 ± 0.002
UCCUGGAUGUGCUUGCAUAGUCUUUAGUUA	0.0458 ± 0.011	0.00463 ± 0.0025	0.00922 ± 0.0036
UCCUGCUACAGGUUGCAUAGUAUUAAGUUA	0.208 ± 0.034	0.00616 ± 0.0022	0.00526 ± 0.0024
UCCUGCAACUGCUUGCAUAGUAUUUAGUUA	0.322 ± 0.025	0.00581 ± 0.0026	0.0198 ± 0.0044
UCCUCGAUCAGCUUGCAUAGUAUUUAGUAA	0.269 ± 0.017	0.00809 ± 0.0023	0.00989 ± 0.0033
UCCUGGAUGUGCUUGCAUAGUAUUUAGUUC [g2:g20:cont:t1C]	0.12 ± 0.013	0.00589 ± 0.0026	0.0175 ± 0.0048
UCCUCCUACAGGUUGCAUAGUAUUAAGUUA	0.212 ± 0.027	0.00545 ± 0.0022	0.00576 ± 0.0023
UCCUGGAUCAGCUUUGCAUAGUAUUUAGUUA	0.297 ± 0.016	0.0075 ± 0.0028	0.103 ± 0.023
UCCUGGAACAGCUUGCAUUGUAUUUAGUUA	0.18 ± 0.014	0.00894 ± 0.0026	0.00926 ± 0.0026
UCCUGGUUCAGCUUGCAUAGUAUUUAGUAA	0.144 ± 0.028	0.00573 ± 0.0029	0.00696 ± 0.0035
UCCUGGAUCUCGUUGCAUAGUAUUUAGUUA	0.198 ± 0.019	0.00544 ± 0.0024	0.0466 ± 0.011
UCCUGCUACAGCUUGGAUAGUAUUUUGUUA	0.109 ± 0.019	0.00311 ± 0.003	0.00556 ± 0.002
UCCUGGAUCAGGUUGGAUAGUAUUUAGUUA	0.164 ± 0.013	0.0112 ± 0.0027	0.00425 ± 0.003
UCCUGGAACAGGCUUGCAUAGUAUUUAGUUA	0.219 ± 0.019	0.0094 ± 0.0029	0.0145 ± 0.0037
UCCUGGAUGAGCUUGACAUAGUAUUUAGUUA	0.0929 ± 0.01	0.00352 ± 0.0026	0.00729 ± 0.0021
UCCUGCUACAGGUUGCAUUGUAUUUAGUUA	0.141 ± 0.019	0.0103 ± 0.0026	0.00597 ± 0.0023
UCCUGGAACAGCUUGCACAGUAUUUAGUUA	0.169 ± 0.014	0.0128 ± 0.003	0.0589 ± 0.015
UCCUGGUAGACCUUGCAUAGUAUUUAGUUA	0.221 ± 0.022	0.00488 ± 0.0036	0.0182 ± 0.0065
UCCUGGAUCAGCUUGCAUAGUAUUUAGUUG [g2:g22:cont:t1G]	0.285 ± 0.018	0.00983 ± 0.0019	0.0209 ± 0.0054
UCCUGGAUGAGCUUGCAUUGUAAUUAGUUA	0.0683 ± 0.013	0.0035 ± 0.0031	0.00306 ± 0.0025
